Screening results deposited in PubChem by several laboratories.
m5-HT2A agonist: agonists of mouse serotonin 5-HT2A receptor (HTR2A) | hit rate 0.66% among 360,000 | P35363 | CHO-K1 mHTR2A beta-arrestin complementation, luminescence; percent of 30 µM serotonin response | activation, % at 7.6 µM;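 active = activation above a run cutoff, the mean activation of all tested compounds plus 3 SD, cut at about 14% in these data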;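 note: 0% = plate median of compound wells and 100% = 30 µM serotonin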
Target sequence (P35363 whole entry, looked up): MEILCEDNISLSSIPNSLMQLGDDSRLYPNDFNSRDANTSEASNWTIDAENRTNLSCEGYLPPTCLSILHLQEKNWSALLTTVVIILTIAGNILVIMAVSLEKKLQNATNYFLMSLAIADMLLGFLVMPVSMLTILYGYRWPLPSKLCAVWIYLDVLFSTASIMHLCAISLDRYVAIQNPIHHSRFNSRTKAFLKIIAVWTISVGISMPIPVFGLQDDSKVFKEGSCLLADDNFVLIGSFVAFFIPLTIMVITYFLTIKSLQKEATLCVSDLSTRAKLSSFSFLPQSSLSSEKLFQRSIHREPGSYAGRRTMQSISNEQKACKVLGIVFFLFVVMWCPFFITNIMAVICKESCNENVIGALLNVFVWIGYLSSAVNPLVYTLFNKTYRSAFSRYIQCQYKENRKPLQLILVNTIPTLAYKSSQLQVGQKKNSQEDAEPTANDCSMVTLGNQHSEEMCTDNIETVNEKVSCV
GC-A act: GC-A (human) enzyme activation; HEK293 GC-A cells, cGMP TR-FRET, EC30 ANP; 0% at EC30 ANP, 100% saturating ANP; hit rate 0.14% among 370,000; activation, % at 10 µM; in the data active = activation above about 40%
bovine MsrA act: bovine methionine sulfoxide reductase A activation. purified bovine MsrA, absorbance read-out. activation, % at 10.6 µM. hit rate 0.3% among 360,000. AID 602163; in the data active = activation above about 7.5%;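 note: 0% = vehicle and 100% = reference activator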
MsrA inh: bovine MsrA inhibition | inhibition, % at 15.5 µM | AID 651718 | hit rate 0.75% among 360,000 | purified bovine MsrA, absorbance read-out;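 note: 0% = vehicle wells with enzyme and 100% = reference inhibitor wells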
NPR2 activator: GC-B (human) receptor activation; AID 1920062; HEK293-GC-B cells, CNP EC30, cGMP TR-FRET; 0% at EC30 CNP, 100% saturating CNP; P20594; activation, % at 10 µM; hit rate 0.11% among 370,000;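 active = activation at 10 µM reaching about 35% in either raw or pattern-adjusted values, limit read from the data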
MsrA inh confirm: confirmation of bovine MsrA inhibitors; shares compounds with MsrA inh; inhibition, % at 15.5 µM; AID 651822; purified bovine MsrA, absorbance read-out; hit rate 41% among 2,300;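 note: coupled to thioredoxin reductase with NADPH and selenocystamine and DMSO as substrate; 0% = vehicle only and 100% = full effect of reference inhibitor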
* = called active by the depositor; . = not tested or not shown. Most compounds without a hit are left out; they make up all but 1.8% or so of the library. Cut-off read from the data, not from the text of the source, unless noted: active = inhibition above about 4.5%; inactive = the rest.

SMILES | m5-HT2A agonist | GC-A act | bovine MsrA act | MsrA inh | NPR2 activator | MsrA inh confirm
C[C@@H]1OCN(C)[C@H]2C[C@H]3c4[nH]c5cccc(-c6ccc7c(c6)OCO7)c5c4CCN3C[C@@H]12 | . | 5.3 | . | . | -2.0 | .
CCn1c2ccccc2c2cc(NC(=O)CSc3nnc(-c4ccccc4)n3Cc3ccco3)ccc21 | . | -4.0 | . | . | 10.7 | .
CCCCNC(=O)C1CC(=O)N(CCC(C)C)C1 (stereo not given) | 2.4 | 1.6 | -0.9 | -0.6 | 1.3 | .
O=C(CN[C@@H](Cc1c[nH]c2ccccc12)C(=O)NCCc1c[nH]c2ccccc12)NC1CCCCC1 | . | -1.3 | . | . | -3.4 | .
COc1ccc(N(C)C(=O)c2sc(Cl)nc2C)cc1 | 0.0 | -4.6 | -1.6 | -0.7 | 4.4 | .
CCc1ccc[n+](-c2[nH]c(=O)sc2/C=N/NC([S-])=Nc2ccccc2)c1 | -0.4 | -2.5 | -4.9 | 6.5* | 1.5 | 0.9
c1ccc2nc(-c3nc4ccccc4[nH]3)ccc2c1 | 0.6 | 17.7 | -3.5 | 5.0* | 5.9 | 4.7*
Cc1ccc(NC(=O)Cn2cccc2C2=NC(c3ccccc3)CO2)cc1C (stereo not given) | -6.9 | 2.4 | 0.0 | 43.2* | -2.5 | -0.1
O=C(c1ccco1)N(CCO)Cc1cc2cc3c(cc2[nH]c1=O)OCO3 | 3.0 | 4.0 | -0.6 | 6.1* | -3.4 | 3.1
CC(=O)Nc1ccc(NC(=O)CSc2nc3c(=O)n(C)c(=O)n(C)c3n2C)cc1 | 11.4 | 0.2 | -3.1 | -0.1 | -4.0 | .
O=C(Nc1ccc2nc(-c3ccc(Br)o3)[nH]c2c1)c1ccco1 | 3.1 | 13.2 | -9.1 | 6.5* | 20.4 | 6.6*
CC(C)(C)c1ccc(C(=O)/C=C2\NC(=O)CS2)cc1 | -8.9 | 1.1 | -11.7 | 5.1* | -7.4 | 4.5
Cc1csc(NC(=O)c2ccccc2)n1 | 2.3 | 0.8 | -5.4 | -0.7 | 0.0 | .
CCN(CC)CCN1C(=O)C(=O)/C(=C(/O)c2ccc(C)cc2)C1c1cccnc1 (stereo not given) | -3.5 | 1.9 | -2.9 | 5.9* | -5.2 | 0.2
Cc1cc(C(=O)N/N=C/c2ccc[nH]2)no1 | -2.6 | -1.0 | -9.0 | 4.5 | 4.7 | .
Cc1nn(-c2ccccc2)c(N)c1N=Nc1ccccc1 | -6.9 | 2.2 | -6.5 | 5.3* | -4.7 | 1.6
COc1cccc(CNC(=O)c2cc3oc4ccccc4c3n2C)c1OC | -2.0 | -0.5 | 0.0 | 0.3 | 0.8 | .
O=C1COc2cc(ccc2[N+](=O)[O-])Oc2ccc(cc2Cl)C(=O)CCCCO1 | 8.2 | -1.3 | -6.2 | 5.2* | 5.5 | 5.1*
COc1cccc(N/N=C(\C#N)S(=O)(=O)C(C)(C)C)c1 | 4.3 | 5.3 | -13.8 | 4.7* | 3.9 | 2.4
CCOc1ccc(-n2c(SCC(=O)Nc3cc(C)c(NC(=O)c4ccccc4)cc3OC)nnc2-c2ccncc2)cc1 | . | -0.9 | . | . | 3.2 | .
CCC1SC2=NC(C)=C(C(=O)OCCOC)C(c3ccc(C(=O)OC)cc3)N2C1=O (stereo not given) | 0.7 | -1.8 | -1.9 | 4.9* | 4.2 | 2.4
O=C(O)CC1S/C(=N\N=C/c2ccccc2)N(c2ccc(O)cc2)C1=O (stereo not given) | 0.8 | 0.4 | -3.2 | 0.3 | 0.2 | .
Cc1cc(N/N=C/c2ccc(O)cc2O)nc(-n2nc(C)cc2C)n1 | -24.7 | 1.5 | -10.2 | 4.8* | 2.5 | 3.8
CC1CN(c2ncc(/C=N/NC(=O)c3ccccc3O)s2)CC(C)O1 (stereo not given) | -2.7 | 0.5 | -5.3 | 6.4* | -6.9 | 5.7*
O=C(Nc1ccc(F)cc1)OCc1cn(Cc2ccc(C(F)(F)F)cc2)nn1 | . | -0.3 | . | . | 7.4 | .
SMILES | m5-HT2A agonist | GC-A act | bovine MsrA act | MsrA inh | NPR2 activator | MsrA inh confirm
CC(C)CN1C(=O)C[C@]2(C(=O)N(C)c3ccc(NC(=O)c4cc(F)ccc4F)cc32)C1c1ccccc1 (stereo not given in full) | . | -5.1 | . | . | 7.7 | .
CCCCOCCCNC(=O)C[C@H]1C[C@@]2(C(=O)OC)C(=C[C@H](COCc3ccccc3)O[C@@H]2C)N(Cc2ccco2)C1=O | . | 6.4 | . | . | -1.1 | .
O=C(O)c1ccc(/C=N/NC(=S)NCCN2CCOCC2)cc1 | 8.1 | 0.2 | -11.9 | 6.1* | 7.9 | 1.8
Cc1cc(F)cc(C)c1Cn1cnc2c(cnn2C(C)(C)C)c1=O | 1.7 | 0.3 | -0.6 | -1.2 | -0.1 | .
O=C(COC(=O)/C=C/c1ccc2c(c1)OCO2)NC1CC1 | 0.2 | 1.7 | -6.8 | 2.7 | 2.1 | .
COC(=O)[C@]12C[C@H](CC(=O)NCc3ccccc3)C(=O)N(Cc3ccc4c(c3)OCO4)C1=C[C@H](C(C)C)O[C@@H]2C1CC1 | . | -5.5 | . | . | -4.7 | .
CCn1c(Cc2cccs2)nnc1SCC(=O)c1ccc(Cl)cc1 | . | 1.7 | . | . | -2.1 | .
COC(=O)[C@]12C[C@H](CC(=O)N3CCC(c4ccccc4)CC3)C(=O)N(Cc3ccc(Cl)cc3Cl)C1=C[C@H](C(C)C)O[C@@H]2C1CC1 | . | -1.8 | . | . | 9.1 | .
COc1cc(/C=N/NC(=O)c2cc(-c3ccc4c(c3)OCO4)n[nH]2)ccc1O | 2.4 | 14.9 | -11.2 | 5.5* | 17.3 | 3.3
COc1ccc(C=C2SC(=S)NC2=O)c(OC)c1OC | 2.8 | -0.5 | -16.1 | 4.8* | -1.9 | 1.7
CSc1nc2ncnc(N)c2[nH]1 | 0.1 | -2.5 | -2.2 | -0.7 | 4.3 | .
O=C(N/N=C/c1cc([N+](=O)[O-])ccc1O)C1CC1 | -23.8 | -0.3 | -5.1 | 5.4* | -2.9 | 3.0
C=CCN1C(=O)[C@@H](CC(=O)NCCCOCCCC)[C@]2(C(=O)OC)CCCCC=C12 | . | 1.9 | . | . | 1.3 | .
COc1ccc(NS(=O)(=O)c2cccc(C(=O)NN=Cc3cc(Br)c(O)c(Br)c3)c2)cc1 | -0.5 | -0.8 | -5.8 | 5.7* | -3.5 | 4.9*
COC(=O)[C@]12C[C@H](CC(=O)NCC3CCCCC3)C(=O)N(CCC3=CCCCC3)C1=C[C@H](C1CCCC1)O[C@@H]2C | . | -3.6 | . | . | -4.6 | .
Cc1ccc(CC2C(=O)N(c3ccc(C)cc3)C(=O)C2C)cc1 (stereo not given) | 0.1 | 1.0 | 1.6 | 0.4 | 2.4 | .
CC(=O)c1ccc(N/N=C2/CCCNC2=O)cc1 | -1.9 | -8.7 | -7.6 | 7.4* | 6.0 | 6.2*
Cc1cc(-c2nc3ncccc3o2)ccc1N | -0.9 | 3.8 | -4.5 | 6.5* | -3.7 | 6.6*
Cc1ccc(N(C)S(=O)(=O)c2c[nH]c3ccc([N+](=O)[O-])cc23)cc1 | -4.4 | -0.3 | -1.4 | 5.8* | -0.7 | 1.5
O=C(N/N=C\c1ccccc1OCc1ccccc1)c1ccco1 | -7.5 | -9.3 | -5.8 | 3.0 | -4.0 | .
Cc1ccnc(N2C(=O)c3cccc4c([N+](=O)[O-])ccc(c34)C2=O)c1 | 5.7 | . | 0.5 | 12.4* | . | 8.6*
COc1ccc(C2=CC(=O)CC(C)(C)C2)cc1OC | 1.1 | 2.4 | -10.8 | 4.8* | 3.7 | 2.2
O=C(CCc1ccccc1)N[C@H]1[C@@H](OC(=O)c2ccco2)CCC[C@@]12C(=O)N(Cc1ccccc1)c1ccccc12 | . | -1.5 | . | . | -0.9 | .
O=C1NC(=S)N/C1=C/C=C/c1ccccc1 | -1.6 | 0.3 | -4.5 | 4.7* | -2.6 | 3.3
